Measurements published in PubChem BioAssay (NCI).
About 83,000 compounds went through this panel and 20% of them were active in at least one assay; those are over-represented in the sample as a whole.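 Testing used 96-well plates and a 48-hour single-concentration exposure. Example: -40 means 40% of the starting cells died.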 Calls of active or inactive are those of the source. The calls were made as follows: active = growth percent below 10; inactive = the rest.

Assays:
Assay in all cases: NCI-60 one-dose screen, 48 h (100 = growth as untreated, 0 = no growth, -100 = all killed)
Conditions in all cases: 10 µM unless noted
[1] = system: RPMI-8226 leukemia
[2] = system: OVCAR-8 ovarian
[3] = system: OVCAR-5 ovarian
[4] = system: OVCAR-4 ovarian
[5] = system: SK-OV-3 ovarian
[6] = system: IGROV1 ovarian
[7] = system: OVCAR-3 ovarian
[8] = system: NCI/ADR-RES ovarian
[9] = system: T-47D breast
[10] = system: BT-549 breast
[11] = system: MDA-MB-435 melanoma
[12] = system: SW-620 colon
[13] = system: MCF7 breast
[14] = system: HCT-116 colon
[15] = system: HCC-2998 colon
[16] = system: KM12 colon
[17] = system: HS 578T breast

Measured: growth

CC(=O)CCC(=O)OCc1cc(=O)c(O)co1
inactive: [1] 107% | [2] 108% | [3] 93.5% | [4] 112% | [5] 128% | [6] 98.6% | [7] 106% | [8] 98.3% | [9] 111% | [10] 102% | [11] 106% | [12] 97% | [13] 99% | [14] 97.3% | [15] 87.3% | [16] 93.5%

O=C(CCN1CCCC1)Nc1ccc2c(NCCCCc3ccccc3)c3ccccc3nc2c1
active: [1] -42.7% | [2] 1.13% | [3] 7.16% | [4] -74.6% | [6] -18.1% | [7] -82.6% | [9] -27.2% | [11] -91.2% | [12] -60.5% | [13] -75.9% | [14] -70.8% | [15] -90.9% | [16] -79.1%
inactive: [5] 53.9% | [8] 80.8% | [10] 56.9%

C=C(C)[C@@H]1CC[C@]2(C(=O)N3CCN(C)CC3)CC[C@]3(C)[C@H](CC[C@@H]4[C@@]5(C)CC[C@H](OCCC#N)C(C)(C)[C@@H]5CC[C@]43C)[C@@H]12
active: [2] 6.81%
inactive: [1] 29.7% | [3] 129% | [4] 48.8% | [5] 109% | [6] 98.2% | [7] 103% | [17] 104% | [8] 45.8% | [9] 91.7% | [10] 107% | [11] 107% | [13] 77.7% | [14] 44.4% | [15] 102% | [16] 48.2%

COc1cc2c(=O)n(CCN)c3c4cc5c(cc4ccc3c2cc1OC)OCO5
inactive: [5] 16.6% | [9] 27.1% | [10] 35.2% | [13] 17.6% | [15] 44.9%
active: [1] -41.7% | [2] -49.9% | [3] -76.9% | [4] -76% | [6] -75.6% | [7] -79.3% | [8] -37.3% | [11] -91% | [12] -75.6% | [14] -70.9% | [16] -64%

Cc1c(C)c([N+](=O)[O-])c(C)c([N+](=O)[O-])c1C
inactive: [1] 102% | [2] 104% | [3] 104% | [4] 99.5% | [5] 114% | [6] 104% | [7] 109% | [17] 102% | [8] 108% | [9] 113% | [10] 95.8% | [11] 115% | [12] 109% | [13] 97.3% | [14] 105% | [16] 108%

COc1cc(C2C3=C(COC3=O)N(CCO)c3cc4c(cc32)OCO4)cc(OC)c1OC (centres undefined)
inactive: [1] 15.2% | [2] 28.4% | [3] 27.7% | [4] 28.5% | [6] 19.1% | [8] 27.2% | [9] 36.7% | [10] 10.6% | [12] 18.8%
active: [5] -24.2% | [7] -27.6% | [17] -6.37% | [11] -2.88% | [13] -6.88% | [14] 4.34% | [15] -13% | [16] 5.43%

COc1ccc(-c2nc(S(=O)(=O)c3ccccc3)c(S(=O)CC(=O)N3CCC(C)CC3)o2)cc1 (centres undefined)
active: [1] -14.6% | [7] -42.6% | [12] 1.06% | [14] -55.9%
inactive: [2] 33.9% | [3] 48% | [4] 28.8% | [5] 92.2% | [6] 25.6% | [17] 77.7% | [8] 59.7% | [9] 15.6% | [10] 33.5% | [11] 57.2% | [13] 24.3% | [16] 68.1%

COC(=O)c1ccc2c(c1)[n+](=O)c(C(C)=O)c(C(F)(F)F)n2[O-]
active: [1] -48% | [2] 9.07% | [3] -12.9% | [4] -42% | [5] -31.4% | [6] -78.3% | [7] -92.8% | [17] -19.4% | [8] -40.7% | [9] -73.6% | [10] -19.6% | [11] 0.455% | [13] -50.3% | [14] -98% | [15] -86.9% | [16] -93.5%

O=C1Nc2cc(Cl)ccc2/C1=C\c1c(-c2ccc(F)cc2)nc2ccccn12
active: [4] -2.19% | [5] -26.3% | [7] -58.3% | [17] -4.87% | [11] -55% | [12] 9.82% | [13] 2.1% | [14] -80.1% | [16] -1.1%
inactive: [1] 45.8% | [2] 34.5% | [3] 43.2% | [6] 14% | [9] 24.2% | [10] 21.6% | [15] 31.5%

CCNc1nc2cc(Nc3ccnc4cc(Cl)ccc34)ccc2o1
active: [11] 9.8%
inactive: [1] 80.9% | [2] 85.3% | [3] 71.8% | [4] 75.5% | [5] 84.8% | [6] 70.1% | [17] 84.5% | [8] 52.3% | [9] 66.4% | [10] 81.4% | [12] 54.9% | [13] 40.8% | [14] 42.3% | [15] 68.7% | [16] 38%

C#Cc1cccc(NC(=O)c2cccc(NC(=O)CCl)c2)c1
inactive: [5] 56.4% [8.25 µM] | [17] 31.8% [8.25 µM] | [9] 25% [8.25 µM] | [15] 74.3% [8.25 µM] | [16] 16.8% [8.25 µM]
active: [1] -3.03% [8.25 µM] | [2] -28.3% [8.25 µM] | [3] 8.37% [8.25 µM] | [4] -38.1% [8.25 µM] | [6] -53.5% [8.25 µM] | [7] -71.3% [8.25 µM] | [8] -11.5% [8.25 µM] | [10] -43.5% [8.25 µM] | [11] -13.2% [8.25 µM] | [12] -74.2% [8.25 µM] | [13] 3.07% [8.25 µM] | [14] -20.3% [8.25 µM]

O=C(CSc1nc2ccccc2[nH]1)NCc1ccccc1
inactive: [1] 101% | [2] 104% | [3] 95.4% | [4] 97.6% | [5] 101% | [6] 102% | [7] 105% | [17] 97.9% | [8] 102% | [9] 92% | [10] 105% | [12] 99.2% | [13] 95.5% | [14] 107% | [15] 102% | [16] 105%
